In the library only some 7.7% were active in any assay of this set; here they are far more common.
PD-1 reversal = activators reversing PD-1 mediated T-cell inhibition, primary screen, luminescence, primary human CD4 T cells, PD-L1 beads | CellTiter-Glo 96 h | 29,000 tested, under 10 active | activation, % (concentration not given with the values); call rule not given here;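 also: 0% = median vehicle wells and 100% = positive control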
Shh pathway inh = Hedgehog pathway signaling inhibitors, primary screen, luminescence, Shh-LIGHT2 cells, Gli-luciferase; Shh-LIGHT2 Gli-luciferase reporter, 30 h; inhibition, % (concentration not given with the values); hit rate 2.1% among 22,000; AID 2313, 2010;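 active = mean inhibition across valid replicates above about 65%, limit read from the data; inconclusive = mean under the limit, yet half or more replicates past it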;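 also: pathway switched on by Shh-conditioned medium diluted 1 in 25 in low serum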
NOMO-1 viab = NOMO-1 AML cell viability reduction, primary screen, STK33 inhibitor project, CellTiter-Glo luminescence; NOMO-1 AML viability, 72 h; inhibition, % (no concentration beside the values); hit rate 7.5% among 37,000; in the data active = inhibition above about 80%; inconclusive = no clear call, values can overlap the other calls
An asterisk follows results filed as active; ? = inconclusive; / = no result shown.

SMILES | PD-1 reversal | Shh pathway inh | NOMO-1 viab
C[C@@H]1CN([C@@H](C)CO)C(=O)c2cccc(NS(=O)(=O)c3ccc(F)cc3)c2O[C@@H]1CN(C)Cc1ccc(-c2ccccc2)cc1 | -1 | 6 | 84*
COc1ccc(S(=O)(=O)Nc2cccc3c2O[C@H](CN(C)Cc2ccc(C(F)(F)F)cc2)[C@H](C)CN([C@@H](C)CO)C3=O)cc1 | -1 | 18 | 20
C[C@@H]1CCCCO[C@H](CN(C)Cc2ccc3c(c2)OCO3)[C@@H](C)CN([C@H](C)CO)C(=O)c2cc(NC(=O)Nc3ccc(C(F)(F)F)cc3)ccc2O1 | / | 27 | 84*
Cc1cccc(-n2ncc3ccccc3c2=O)c1 | -1 | -61 | 0
C[C@@H]1CN([C@@H](C)CO)C(=O)c2cccc(NC(=O)Nc3ccc(C(F)(F)F)cc3)c2O[C@@H]1CN(C)Cc1ccc(-c2ccccc2)cc1 | / | / | 125*
Cc1cc(NC(=O)CN(c2ccc(Cl)c(C(F)(F)F)c2)S(C)(=O)=O)ccc1Br | -11 | / | 103*
COc1ccc(OC)c(NC(=O)C2=C(C)NC(=S)NC2c2ccc(OC)cc2OC)c1 (configuration not stated) | -8 | / | 38
CCc1nc(SCC(=O)Nc2c(C)cc(C)cc2[N+](=O)[O-])n[nH]1 | / | / | -17
C[C@H](CO)N1C[C@H](C)[C@H](CN(C)Cc2ccc(C(=O)O)cc2)Oc2ccc(NC(=O)Nc3ccc(C(F)(F)F)cc3)cc2CC1=O | 2 | 7 | 18
Cc1noc(C)c1CSc1nc2[nH]ncc2c(=O)n1-c1ccccc1 | / | / | 108*
CCOC(=O)c1c(NC(C)=O)sc2c1CCCCC2 | 1 | -27 | 43
O=C(CSc1nc2nc3c(cc2c(=O)n1-c1ccccc1)CCCC3)Nc1ccc(Cl)cc1 | / | / | -12
Cc1ccccc1OCC(=O)NCC(=O)O | 2 | / | 18
Cc1ccc(-c2csc3nnc(SCC(=O)c4ccc5c(c4)OCCO5)n23)cc1C | / | / | 55
COc1ccc2cc3[n+](cc2c1OC)CCc1cc2c(cc1-3)OCO2 | 0 | 17 | 110*
COc1ccc(S(=O)(=O)Nc2ccc3c(c2)C(=O)N([C@H](C)CO)C[C@H](C)[C@@H](CN(C)Cc2ccc(Cl)c(Cl)c2)O3)cc1 | 0 | -5 | 51
C[C@H](CO)N1C[C@H](C)[C@@H](CN(C)C(=O)Nc2ccc(F)cc2)Oc2ccc(NC(=O)Nc3ccc(C(F)(F)F)cc3)cc2C1=O | -3 | 0 | 29
C[C@@H]1CN([C@@H](C)CO)C(=O)c2cccc(NC(=O)Nc3ccc(C(F)(F)F)cc3)c2O[C@@H]1CN(C)Cc1ccc(Oc2ccccc2)cc1 | -11 | 24 | 95*
Cc1ccc(S(=O)(=O)Nc2cccc3c2O[C@@H](CN(C)Cc2ccc(C(F)(F)F)cc2)[C@@H](C)CN([C@H](C)CO)C3=O)cc1 | -4 | 13 | 90*
CCCCc1c(-c2ccc(O)cc2)[nH]c2nccnc12 | -3 | -15 | 83*
Cc1cccc(C)c1NC(=O)CN(C1CCCCC1)S(=O)(=O)c1ccc(Cl)cc1 | 0 | / | 12
C[C@@H]1CN([C@@H](C)CO)C(=O)c2cccc(NC(=O)c3cnccn3)c2O[C@@H]1CN(C)Cc1ccc(Cl)c(Cl)c1 | / | 12 | 10
C[C@@H]1CN([C@@H](C)CO)C(=O)c2cccc(NC(=O)c3ccncc3)c2O[C@@H]1CN(C)Cc1ccc(Oc2ccccc2)cc1 | 0 | -4 | 9
CC#CC(=O)Nc1ccc2ncnc(Nc3cccc(Br)c3)c2c1 | -15 | -37 | 96*
S=C(c1ccccc1)N1CCN(Cc2ccccc2)CC1 | 1 | 16 | 13
SMILES | PD-1 reversal | Shh pathway inh | NOMO-1 viab
Cc1ccc(Cl)cc1NC(=O)CC(C(=O)O)N1CCNCC1 (configuration not stated) | 1 | / | -7
CC/C=C\C[C@@H]1C(=O)C=C[C@@H]1CCCCCCCC(=O)O | -8 | 37 | 117*
Cc1ccc(S(=O)(=O)NCC(=O)Nc2cccc(Cl)c2)cc1 | -1 | / | -6
C=CCSc1nnc2c(n1)OC(c1ccc(-c3ccc(F)cc3)o1)N(C(C)=O)c1ccccc1-2 (configuration not stated) | 0 | 9 | 35
N#CC(C(=O)c1ccccc1Cl)=C1SCCCS1 | -1 | 23 | 114*
C=C1CC[C@@H]2[C@](C)(CO[C@@H]3O[C@H](CO)[C@@H](O)[C@H](O)[C@H]3O)CCC[C@@]2(C)[C@@H]1CCC1=CCOC1=O | -2 | -27 | 16
C[C@@H]1CCCCO[C@H](CN(C)Cc2ccc(C(=O)Nc3ccccc3N)cc2)[C@@H](C)CN([C@H](C)CO)C(=O)c2cc(NS(=O)(=O)c3cccs3)ccc2O1 | -2 | / | 127*
C[C@@H]1CN([C@H](C)CO)C(=O)Cc2cc(NC(=O)Nc3cccc4ccccc34)ccc2O[C@H]1CN(C)Cc1ccc(C(=O)Nc2ccccc2N)cc1 | -2 | / | -20
COc1ccc(OC)c(-n2c(CN3CCC(C(N)=O)CC3)nc3ccccc3c2=O)c1 | 1 | / | 27
Cc1ccc(NC(=O)CN(c2ccc(Cl)c(C(F)(F)F)c2)S(C)(=O)=O)cc1Cl | / | / | 55
COc1ccc(CN(C)C[C@H]2Oc3ccc(NS(=O)(=O)c4ccc(OC)cc4)cc3CC(=O)N([C@H](C)CO)C[C@H]2C)cc1 | / | -12 | 16
NC(=O)C1CC(=O)N(c2ccc(OCC(=O)Nc3cc(Cl)cc(Cl)c3)cc2)C1 (configuration not stated) | 0 | / | 30
CCOCCCNc1nc2c([nH]1)c(=O)n(C)c(=O)n2C | 0 | / | 8
C[C@@H]1CCCCO[C@H](CN(C)Cc2ccc(C(=O)Nc3ccccc3N)cc2)[C@@H](C)CN([C@H](C)CO)C(=O)c2cc(NS(C)(=O)=O)ccc2O1 | -1 | / | 66
C=C1C(=O)O[C@H]2C1[C@H](OC(=O)/C(C)=C/CO)C/C(C)=C\CC[C@@]1(CO)OC21 (some centres not stated) | -15 | 4 | 93*
Cc1coc2c1C(=O)C(=O)c1c-2ccc2c1CCCC2(C)C | / | 22 | 109*
C[C@@H]1CN([C@@H](C)CO)C(=O)c2cccc(NS(=O)(=O)c3ccccc3)c2O[C@@H]1CN(C)Cc1ccc(C(=O)Nc2ccccc2N)cc1 | 0 | / | 129*
Cc1ccc(S(=O)(=O)N(C)C[C@@H]2Oc3ccc(NC(=O)Nc4ccc(F)cc4)cc3C(=O)N([C@@H](C)CO)C[C@H]2C)cc1 | -1 | -12 | 33
O=C(Oc1ccc2ccccc2c1)c1ccccc1S(=O)(=O)c1ccccc1[N+](=O)[O-] | -4 | / | 34
C[C@@H]1CN([C@H](C)CO)C(=O)Cc2cc(NC(=O)C3CCCCC3)ccc2O[C@H]1CN(C)Cc1ccc(Cl)c(Cl)c1 | -1 | -23 | ?
Cc1cc2ccccc2n2c(SCC(N)=O)nnc12 | / | / | 21
C=C[C@@]12COC(=O)C(=C)C1[C@@H](O)[C@H](C(=C)C(=O)OC)[C@@H](OC(=O)C(=C)CO)C2 (some centres not stated) | -16 | -3 | 116*
Cc1ccc(S(=O)(=O)N(C)C[C@H]2Oc3c(NC(=O)Nc4ccc(F)cc4)cccc3C(=O)N([C@@H](C)CO)C[C@@H]2C)cc1 | 2 | 6 | 35
O=C(CSC1CC(=O)N(c2ccc(Br)cc2)C1=O)Nc1ccc(Cl)c(Cl)c1 (configuration not stated) | / | / | 7
Cc1cccc(NC(c2ccccc2)c2ccc3ccc(C)nc3c2O)n1 (configuration not stated) | / | / | 102*
SMILES | PD-1 reversal | Shh pathway inh | NOMO-1 viab
CC(Oc1ccc(-c2ccccc2)cc1)C(=O)Nc1ccccc1[N+](=O)[O-] (configuration not stated) | 1 | / | 14
CCc1cc(-c2[nH]ncc2-c2nc(C)cs2)c(O)cc1OC(C)C(=O)NN (configuration not stated) | 0 | 59 | 21
Cc1[nH]c2ccccc2c1C(c1c(C)[nH]c2ccccc12)C(C)C | -5 | 33 | 115*
C[C@H](CO)N1C[C@H](C)[C@@H](CN(C)C(=O)Nc2ccc(F)cc2)Oc2c(NC(=O)Nc3cccc4ccccc34)cccc2C1=O | -3 | 2 | 56
Cc1ccc(S(=O)(=O)NC(C)C(=O)Nc2cc([N+](=O)[O-])ccc2C)cc1 (configuration not stated) | -1 | / | -4
CC(=O)Nc1ccc(NS(=O)(=O)c2ccc(C)cc2[N+](=O)[O-])cc1 | 0 | / | 21
